In PubChem BioAssay (Tox21):
Records with an inconclusive call do not appear. Calls of active or inactive are those of the source. Unless noted, the call rests on the fitted dose curve; in most records, active means well fitted curve in the direction sought with a large enough effect in the repeat runs; inconclusive means weak or mixed curves; inactive means no such curve, though single readings can be large; an effect the other way counts as inactive or inconclusive.

Tests used:
[1] = biological target: Retinoic acid receptor RXR-alpha (Homo sapiens) (UniProt P19793); assay: qHTS assay to identify small molecule agonists of the RXR signaling pathway (AID 1159527; calls by dose curve; further: nearly all actives have a fitted effect of over 35% in size)
Summary of the method: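 Agonist mode; 9-cis retinoic acid positive control. HEK 293T UAS-bla reporter cells, 2% charcoal-stripped FBS, 16 hr compound exposure at 37 C/5% CO2. LiveBLAzer B/G FRET substrate 2 hr RT; ex 405, em 460/530 nm.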

[2] = qHTS assay to identify small molecule agonists of the RXR signaling pathway - cell viability counter screen (AID 1159529); further: series mostly up to about 77 µM; nearly all actives have a fitted effect of over 50% in size
Summary of the method: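 Luminescence from CellTiter-Glo (30 min, RT) measured viability in the same wells as the beta-lactamase reporter readout. Cells: GeneBLAzer RXR-alpha HEK 293T, 2% charcoal-stripped FBS. Compound exposure 16 hr, 37 C.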

[3] = qHTS assay to identify small molecule antagonists of the retinoid acid receptor (RAR) signaling pathway - cell viability counter screen (AID 1159551); further: nearly all actives have a fitted effect of over 35% in size
Summary of the method: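 Seed C3RL4 cells; next day add compound, then retinol to 1 uM final; incubate 6 h at 37 C; add CellTiter-Glo; read luminescence after 30 min at RT.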

[4] = qHTS assay to identify small molecule antagonists of the retinoic acid receptor (RAR) signaling pathway (AID 1159552; further: nearly all actives have a fitted effect of over 50% in size)
Summary of the method: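 Luminescence from a RARE luciferase reporter in C3RL4 cells served as read-out. Cells received compounds together with 1 uM final retinol and incubated 6 hr at 37 C before detection reagent was added for 30 min at room temperature.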

[5] = qHTS assay to identify small molecule agonists of the retinoic acid receptor (RAR) signaling pathway (AID 1159553)
Summary of the method: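 Activation of retinol signaling was monitored via a RARE luciferase reporter in C3RL4 cells. After 6 hr compound treatment at 37 C, detection reagent was added for 30 min at room temperature before luminescence reading.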

[6] = qHTS assay to identify small molecule antagonists of the estrogen related receptor (ERR) signaling pathway - cell viability counter screen (AID 1224818);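 further: series mostly up to about 46 µM; viability measured after 17.5 h of compound exposure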
Summary of the method: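 In the same ERR cell assay, compound-treated wells (17.5 h, 37 C) were multiplexed with a fluorogenic viability reagent, CellTiter-Fluor, read after 30 min to flag cytotoxic substances.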

[7] = qHTS assay to identify small molecule antagonists of the estrogen related receptor signaling pathway with the pleiotropic PPARgamma coactivator (PGC) cell viability counter screen (AID 1224822; further: series mostly up to about 46 µM)
Summary of the method: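 Compounds in DMSO, with positive and negative controls, were applied to PGC/ERR cells (2,000/well) and left 17.5 h at 37 C before CellTiter-Fluor detection.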

[8] = qHTS assay to identify small molecule antagonists of the estrogen related receptor (ERR) signaling pathway from Tox21 library - cell viability counter screen (AID 1224834); further: nearly all actives have a fitted effect of over 30% in size
Summary of the method: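 CellTiter-Fluor fluorescence measured; ERR cells; 17.5 h compound incubation at 37 C; 30 min reagent step.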

[9] = qHTS assay to identify small molecule agonists of the constitutive androstane receptor (CAR) signaling pathway - cell viability counter screen (AID 1224836); further: series mostly up to about 92 µM; nearly all actives have a fitted effect of over 45% in size
Summary of the method: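 Viability read-out: CellTiter-Fluor fluorescence after 23 h compound exposure at 37 C/5% CO2 in double-stable HepG2-CYP2B6-hCAR cells, with PK11195 present at 0.75 uM final; compounds tested in 15-point titration.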

[10] = qHTS assay to identify small molecule antagonists of the constitutive androstane receptor (CAR) signaling pathway - cell viability counter screen (AID 1224837); further: series mostly up to about 92 µM; nearly all actives have a fitted effect of over 45% in size
Summary of the method: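 Using CellTiter-Fluor, viability is scored in HepG2 cells stably carrying hCAR and a 2.2kb CYP2B6 reporter after 23 hr compound exposure across 15 concentrations, with CITCO present at 50 nM.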

[11] = biological target: Nuclear receptor subfamily 1 group I member 3 (Homo sapiens) (UniProt Q14994); assay: qHTS assay to identify small molecule antagonists of the constitutive androstane receptor (CAR) signaling pathway (AID 1224838);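 further: HepG2 cells stably expressing hCAR with CYP2B6 luciferase reporter stimulated by CITCO; nearly all actives have a fitted effect of over 40% in size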
Summary of the method: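 Reporter luminescence was quantified after 24 h exposure of hCAR/CYP2B6-2.2kb double-stable HepG2 cells to compounds at 15 concentrations in the presence of 50 nM CITCO final.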

[12] = biological target: Nuclear receptor subfamily 1 group I member 3 (Homo sapiens) (UniProt Q14994); assay: qHTS assay to identify small molecule agonists of the constitutive androstane receptor (CAR) signaling pathway (AID 1224839);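 further: HepG2 cells stably carrying human CAR and a CYP2B6 luciferase reporter; series mostly up to about 92 µM; nearly all actives have a fitted effect of over 15% in size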
Summary of the method: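 Luminescence read-out (ONE-Glo, 30 min, room temperature) from double-stable HepG2-CYP2B6-hCAR cells exposed 24 h to 15-point compound series in presence of 0.75 uM PK11195 final.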

[13] = qHTS assay to identify small molecule antagonists of the estrogen related receptor signaling pathway with the pleiotropic PPARgamma coactivator (PGC) from Tox21 10K library - cell viability counter screen (AID 1224840; active means well fitted cell-killing curve with a large enough effect in the repeat runs, not every such curve was filed as active; further: nearly all actives have a fitted effect of over 40% in size)
Summary of the method: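 Here the PGC/ERR cells serve as a cytotoxicity control: they are exposed to compounds for 17.5 hours at 37 C, and live-cell signal is quantified using CellTiter-Fluor fluorescence.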

[14] = biological target: Luciferin 4-monooxygenase (Photinus pyralis) (UniProt P08659); assay: qHTS assay to identify small molecule inhibitors of firefly luciferase (AID 1224835); further: series mostly up to about 120 µM; nearly all actives have a fitted effect of over 25% in size
Summary of the method: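 Biochemical qHTS: compounds run as interplate titrations against purified firefly enzyme, with D-luciferin and ATP each at its KM concentration. Light output recorded by CCD imaging.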

[15] = qHTS assay to identify small molecule antagonists of the estrogen related receptor (ERR) signaling pathway (AID 1224819;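 further: luminescence from an ERR-driven luciferase reporter measured with One-Glo reagent; series mostly up to about 46 µM; nearly all actives have a fitted effect of over 50% in size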)
Summary of the method: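 qHTS in ERR cells, 2,000/well, 1536 format. Cpd (DMSO) added after 6 h settle, 18 h 37 C. One-Glo luminescence, 30 min RT.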

[16] = qHTS assay to identify small molecule agonists of the estrogen related receptor (ERR) signaling pathway (AID 1224820)
Summary of the method: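 Cells: ERR line from NTP, 2,000/well. Pre-incubation 6 h, 37 C/5% CO2. Compound (DMSO) pin transfer, 18 h 37 C. One-Glo, 30 min RT, luminescence.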

[17] = system: estrogen-related receptor alpha (ERRalpha) with PGC-1alpha coactivator, human; assay: qHTS assay to identify small molecule antagonists of the estrogen related receptor signaling pathway with the pleiotropic PPARgamma coactivator (PGC) (AID 1224821; calls by dose curve;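 further: series mostly up to about 46 µM; lower luminescence signal means antagonism of PGC/ERR signalling; nearly all actives have a fitted effect of over 50% in size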)
Summary of the method: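 Luminescent read-out (One-Glo, 30 min at room temperature) following 18 h treatment of PGC/ERR cells at 37 C with compounds delivered in DMSO. Cells had settled 6 h at 37 C/5% CO2 before dosing.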

[18] = qHTS assay to identify small molecule agonists of the estrogen related receptor signaling pathway with the pleiotropic PPARgamma coactivator (PGC) (AID 1224823)
Summary of the method: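 Steps: plate PGC/ERR cells at 2,000 cells/well; incubate 6 h, 37 C/5% CO2; pin-transfer compounds (DMSO); incubate 18 h, 37 C; add One-Glo; 30 min RT; read luminescence.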

[19] = qHTS assay to identify small molecule antagonists of the estrogen related receptor signaling pathway with the pleiotropic PPARgamma coactivator (PGC) from Tox21 10K library (AID 1224841; call rule not given here)
Summary of the method: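 Each well held 2,000 PGC/ERR cells, pre-incubated six hours (37 C, 5% CO2). Test substances in DMSO were added by pin tool and left for 18 h at 37 C before luciferase detection by One-Glo.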
On the % scale 0 is the no-effect control and ±100 the full control effect.

Nuclear receptor subfamily 1 group I member 3 (Homo sapiens), sequence (Q14994 whole entry, looked up): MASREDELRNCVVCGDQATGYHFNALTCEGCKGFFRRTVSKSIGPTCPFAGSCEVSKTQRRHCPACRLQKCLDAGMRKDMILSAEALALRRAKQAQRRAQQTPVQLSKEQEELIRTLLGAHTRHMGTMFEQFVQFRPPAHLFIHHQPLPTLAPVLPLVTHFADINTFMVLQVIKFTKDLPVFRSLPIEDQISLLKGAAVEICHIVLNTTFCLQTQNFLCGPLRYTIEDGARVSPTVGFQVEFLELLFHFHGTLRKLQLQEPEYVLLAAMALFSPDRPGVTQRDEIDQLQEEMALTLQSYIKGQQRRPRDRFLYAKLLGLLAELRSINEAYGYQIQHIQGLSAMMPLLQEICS
Retinoic acid receptor RXR-alpha (Homo sapiens), sequence (P19793 whole entry, looked up): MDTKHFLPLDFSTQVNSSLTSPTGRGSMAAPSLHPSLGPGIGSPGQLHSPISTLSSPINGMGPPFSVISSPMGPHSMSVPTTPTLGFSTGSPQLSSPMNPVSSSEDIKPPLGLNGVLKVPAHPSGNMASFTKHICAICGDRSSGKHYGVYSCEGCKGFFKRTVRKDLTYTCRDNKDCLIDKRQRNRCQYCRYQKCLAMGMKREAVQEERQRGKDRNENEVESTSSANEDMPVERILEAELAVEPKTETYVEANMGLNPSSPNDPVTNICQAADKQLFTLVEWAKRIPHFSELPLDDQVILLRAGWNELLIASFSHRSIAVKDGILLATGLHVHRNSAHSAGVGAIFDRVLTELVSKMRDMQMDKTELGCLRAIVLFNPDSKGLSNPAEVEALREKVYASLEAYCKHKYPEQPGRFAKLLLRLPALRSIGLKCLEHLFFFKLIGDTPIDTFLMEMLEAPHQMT
Luciferin 4-monooxygenase (Photinus pyralis), sequence (P08659 whole entry, looked up): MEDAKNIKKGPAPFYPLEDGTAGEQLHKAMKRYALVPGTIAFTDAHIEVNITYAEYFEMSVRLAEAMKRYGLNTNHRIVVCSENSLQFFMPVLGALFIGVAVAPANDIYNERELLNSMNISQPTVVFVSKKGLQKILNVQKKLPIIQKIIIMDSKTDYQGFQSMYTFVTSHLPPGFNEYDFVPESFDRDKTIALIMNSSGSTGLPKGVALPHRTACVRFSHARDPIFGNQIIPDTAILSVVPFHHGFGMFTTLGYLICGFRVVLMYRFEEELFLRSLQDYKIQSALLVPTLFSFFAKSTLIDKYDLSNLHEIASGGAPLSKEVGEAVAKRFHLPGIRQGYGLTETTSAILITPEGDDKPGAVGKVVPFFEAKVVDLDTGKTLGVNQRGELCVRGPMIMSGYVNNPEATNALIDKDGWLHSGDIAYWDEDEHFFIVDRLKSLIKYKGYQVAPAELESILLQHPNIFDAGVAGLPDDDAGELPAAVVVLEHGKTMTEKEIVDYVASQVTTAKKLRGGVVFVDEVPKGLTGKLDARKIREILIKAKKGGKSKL

Cc1[nH]c(=O)c(C#N)cc1-c1ccc2nccn2c1
inactive: Potency [1] | Potency [2] | outcome [3] | Potency [4] | Potency [5] | outcome [6] | outcome [7] | Potency [8] | Potency [9] | Potency [10] | Potency [11] | Potency [12] | Potency [13]

CN1CCC(=C2c3ccccc3CC(=O)c3sccc32)CC1
inactive: Potency [1] | Potency [2] | outcome [3] | Potency [4] | Potency [5] | outcome [6] | outcome [7] | Potency [8] | Potency [9] | Potency [10] | Potency [11] | Potency [12] | Potency [13]

Nc1ccc(S(=O)(=O)Nc2ccnn2-c2ccccc2)cc1
inactive: Potency [1] | Potency [2] | activity change, negative = cytotoxicity [3] 2.06% [at 19 µM] | activity, negative = inhibition [4] -19.4% [at 19 µM] | Potency [5] | outcome [6] | outcome [7] | viability change, negative = cytotoxic [8] -1.42% [at 19 µM] | activity change, negative = inhibition [14] 8.37% [at 23.6 µM] | viability change, negative = cytotoxic [9] 4.16% [at 19 µM] | activity change, negative = cytotoxicity [10] 3.82% [at 19 µM] | activity, negative = inhibition [11] 0.346% [at 19 µM] | activation [12] -2.19% [at 19 µM] | viability change, negative = cytotoxic [13] 2.18% [at 19 µM]

N=c1nc(N2CCCCC2)cc(N)n1O
inactive: Potency [1] | Potency [2] | outcome [3] | Potency [4] | Potency [5] | outcome [6] | outcome [7] | Potency [8] | Potency [14] | Potency [9] | Potency [10] | Potency [11] | Potency [12] | Potency [13]

CCCN(CCC)CCc1cccc2c1CC(=O)N2
inactive: Potency [1] | Potency [2] | outcome [3] | Potency [4] | Potency [5] | outcome [6] | outcome [7] | Potency [8] | Potency [14] | Potency [9] | Potency [10] | Potency [11] | Potency [12] | Potency [13]

C[C@H](NC(CCc1ccccc1)C(=O)O)C(=O)N1CCC[C@H]1C(=O)O (stereo partly drawn)
inactive: Potency [1] | Potency [2] | outcome [3] | Potency [4] | Potency [5] | outcome [6] | outcome [15] | outcome [16] | outcome [17] | outcome [7] | outcome [18] | Potency [8] | Potency [14] | Potency [9] | Potency [10] | Potency [11] | Potency [12] | Potency [13] | Potency [19]

O=C(CCCN1CCC(O)(c2cccc(C(F)(F)F)c2)CC1)c1ccc(F)cc1
inactive: Potency [1] | Potency [2] | outcome [3] | Potency [4] | Potency [5] | outcome [6] | outcome [16] | outcome [17] | outcome [7] | outcome [18] | Potency [8] | Potency [14] | Potency [9] | Potency [10] | Potency [11] | Potency [12] | Potency [13]

NCCCNCCSP(=O)(O)O
inactive: activation [1] 10.3% [at 6.98 µM] | activity change, negative = cytotoxicity [2] 8.34% [at 6.97 µM] | activity change, negative = cytotoxicity [3] 1.85% [at 8.39 µM] | activity, negative = inhibition [4] 8.45% [at 8.39 µM] | activation [5] -0.783% [at 8.36 µM] | outcome [6] | outcome [7] | viability change, negative = cytotoxic [8] 2.57% [at 8.39 µM] | activity change, negative = inhibition [14] 0.729% [at 10.5 µM] | viability change, negative = cytotoxic [9] 10.5% [at 8.39 µM] | activity change, negative = cytotoxicity [10] 2.76% [at 8.39 µM] | activity, negative = inhibition [11] -1.02% [at 8.39 µM] | activation [12] -1.23% [at 8.39 µM] | viability change, negative = cytotoxic [13] 11.6% [at 8.39 µM]
